Drawing on PubChem BioAssay (NCI), this text covers growth for 14 compounds.

The structures appear in SMILES notation. This is part of a sample that, as a whole, favours compounds with a hit. Of some 83,000 tested, about 20% had one in any assay.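 Each cell line was grown in a 96-well plate and treated with one concentration of compound for 48 hours. Values below 10 were considered active.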 Calls of active or inactive are those of the source.

The experiment concerns CAKI-1 renal. As to the kind of experiment: NCI-60 one-dose screen, 48 h (100 = growth as untreated, 0 = no growth, -100 = all killed). To be noted: 10 µM unless noted.
`Nc1ccc(S(=O)(=O)c2ccc(NO)cc2)cc1`: the growth is 102% (inactive). As for `COc1cc(NC(C)CCCN)c2nccc(C)c2c1OC` (centres undefined), the growth is 99.9% (inactive). Consider `CCCC(=O)NNc1[nH]c(-c2cc(OC)c(OC)c(OC)c2)cc1C(=O)OCC`, for which the growth is 73.1% (inactive). For `CC(C)OC(=O)c1ccc2n1CCCc1cnc(Nc3ccccc3)nc1-2`, the growth is 65.6% (inactive). Turning to `COC(=O)c1ccc2[nH]c(O)c(C(=Nc3ccc(N(C)C(=O)CN4CCN(C)CC4)cc3)c3ccc(OC)cc3)c2c1`, the growth is 5.5% (active). Consider `CC(=O)c1cc(Nc2cc(C)nc(N)n2)cc(C(C)=O)c1`, for which the growth is 87% (inactive). In the case of `CCOC(=O)C1=C(C(F)(F)F)NC(=S)NC1CN1C(=O)c2ccccc2C1=O` (centres undefined), the growth was 88.3% (inactive). The figure for `CC(C)OC(=O)[C@H](C)N[P@@](=O)(OC[C@@]1(C)O[C@@H](n2cc(F)c(N)nc2=O)C[C@@H]1O[P@](=O)(N[C@@H](C)C(=O)OC(C)C)Oc1ccccc1)Oc1ccccc1` is 94.6% (inactive); for `COc1ccc(Cn2cc3c(c2-c2ccccc2)CCc2cnoc2-3)cc1OC` it is 18.9% (inactive). With `CC1C(=O)CCCC1=O`, the growth is 100% (inactive). With `Brc1ccc(-c2nc3ccccc3s2)cc1`, the growth is 73.4% (inactive).

Turning to `O=C(Nc1cccc(Cn2c(=O)[nH]c3ccc(Oc4ncccn4)cc3c2=O)c1)c1ccc(Cl)cc1`, the growth was 60.9% (inactive).

With `Cc1ccc(S(=O)(=O)Nc2cccc(Cn3c(=O)[nH]c4ccc(Oc5ncccn5)cc4c3=O)c2)cc1`, the growth was 92.9% (inactive).

As for `CC1(C)Oc2cc3oc(=O)ccc3cc2C[C@@H]1OCCOS(=O)(=O)c1ccc(C#N)cc1`, the growth was 86.3% (inactive).
